The list is not random: actives were taken first. Their share in the collection is about 10%.
Six1-Eya2 blk: blocks human Six1 binding to Eya2. Q15475+O00167. AlphaScreen GST-Six1/His-Eya2 binding, biochemical; active compounds read low. activity change, % (concentration not given with the values). hit rate 0.56% among 360,000. AID 651725; in the data active means activity change below about -65%; inconclusive means mostly about -30% to -63%; further: on the % scale 0 is the no-effect control and ±100 the full control effect
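GST-Six1 + His-Eya2 (5X stock: 250/500 nM); Tris pH 8.0, 300 mM NaCl, 0.05% BSA, 0.02% Tween 20; GSH donor/Ni acceptor beads; 1 h 37 °C dark; AlphaScreen readout.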
BAZ2B inh: blocks human BAZ2B; Potency, µM (doses to about 114 µM), for the others: at the highest dose activity change, negative = inhibition, most hits filed as inhibitors; AlphaScreen BAZ2B-H3K14Ac peptide displacement; hit rate 4.4% among 360,000; AID 504333; Q9UIF8; further: potency means the concentration at half of the fitted maximal effect; on the % scale 0 is the no-effect control and ±100 the full control effect; nearly all actives have a fitted effect of over 60% in size
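In this displacement format the biotinylated H3(5-23) peptide acetylated at Lys14 serves as ligand at 50 nM, with BAZ2B at 50 nM in PBS pH 7.4 containing 0.01% Tween-20. Donor and acceptor beads are 10 ug/mL final.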
CtBP-E1A inh: CtBP/E1A binding inhibition; AlphaScreen GST-E1A/His-CtBP binding, 1536-well; active compounds read low; activity change, % (concentration not given with the values); hit rate 0.49% among 340,000; AID 651724; in the data active means activity change below about -65%; inconclusive means mostly about -30% to -63%; further: on the % scale 0 is the no-effect control and ±100 the full control effect
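AlphaScreen with 125 nM GST-E1A and 125 nM His-CtBP (5X stocks) in Tris pH 8.0, 300 mM NaCl, BSA, Tween 20, TCEP. Compounds preincubated 2 h at 37 deg C, then glutathione donor/nickel acceptor beads added for 1 h at 37 deg C in dark.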
HP1b chromo inh: HP1-beta chromodomain-methylated histone interaction inhibition; AID 540317; Potency, µM (highest dose often 114 µM), for the others: top-dose activity change, negative = inhibition, most hits filed as inhibitors; hit rate 0.56% among 390,000; AlphaScreen HP1-beta / biotin-H3K9me3 peptide binding; further: potency means the concentration at half of the fitted maximal effect; nearly all actives have a fitted effect of over 70% in size
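HP1-beta protein (50 nM final) preincubated 30 min at room temperature with biotinylated H3(1-18)K9me3 peptide (50 nM) in PBS pH 7.4, 0.01% Tween-20, then compound added for 30 min. AlphaScreen streptavidin donor/nickel chelate acceptor beads (10 ug/mL final), 30 min dark, luminescence read.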
JMJD2A Tudor: JMJD2A Tudor domain (human) inhibition | AlphaScreen JMJD2A-Tudor / H3K4me3 peptide binding | O75164 | hit rate 4.4% among 390,000 | Potency, µM (series often up to 114 µM), for the others: top-dose activity change, negative = inhibition, usual class: inhibitors; further: potency means the concentration at half of the fitted maximal effect; on the % scale 0 is the no-effect control and ±100 the full control effect; nearly all actives have a fitted effect of over 50% in size
Target sequence (O75164 whole entry, looked up, the tested form may be a part): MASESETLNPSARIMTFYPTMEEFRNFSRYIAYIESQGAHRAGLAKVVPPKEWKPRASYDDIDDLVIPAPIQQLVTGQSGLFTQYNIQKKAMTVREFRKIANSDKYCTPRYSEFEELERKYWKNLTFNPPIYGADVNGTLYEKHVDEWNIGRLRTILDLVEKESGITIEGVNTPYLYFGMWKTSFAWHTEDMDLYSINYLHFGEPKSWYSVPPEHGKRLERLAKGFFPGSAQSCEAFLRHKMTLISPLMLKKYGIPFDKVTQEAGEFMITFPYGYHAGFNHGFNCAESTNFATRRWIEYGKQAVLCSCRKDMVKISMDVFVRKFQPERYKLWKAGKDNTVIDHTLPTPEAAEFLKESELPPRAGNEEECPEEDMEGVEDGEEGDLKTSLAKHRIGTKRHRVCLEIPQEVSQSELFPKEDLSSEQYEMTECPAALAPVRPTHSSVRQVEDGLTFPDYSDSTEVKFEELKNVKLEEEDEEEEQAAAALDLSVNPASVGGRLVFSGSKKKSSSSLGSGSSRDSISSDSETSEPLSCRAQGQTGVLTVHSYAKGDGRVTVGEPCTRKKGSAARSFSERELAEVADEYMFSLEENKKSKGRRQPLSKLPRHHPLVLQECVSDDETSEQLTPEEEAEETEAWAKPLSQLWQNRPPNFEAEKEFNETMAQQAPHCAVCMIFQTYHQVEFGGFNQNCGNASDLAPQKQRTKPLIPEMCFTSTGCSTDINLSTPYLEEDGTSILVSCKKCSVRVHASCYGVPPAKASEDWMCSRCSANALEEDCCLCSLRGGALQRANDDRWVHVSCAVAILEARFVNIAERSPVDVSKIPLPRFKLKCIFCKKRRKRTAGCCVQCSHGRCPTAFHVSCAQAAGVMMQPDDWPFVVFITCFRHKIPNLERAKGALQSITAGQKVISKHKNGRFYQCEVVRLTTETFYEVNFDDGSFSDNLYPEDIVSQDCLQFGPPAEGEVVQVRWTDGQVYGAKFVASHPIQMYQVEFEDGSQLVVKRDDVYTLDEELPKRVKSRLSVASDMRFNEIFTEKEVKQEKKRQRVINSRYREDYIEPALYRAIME
G9a inh: G9a (human) methyltransferase inhibition; AID 504332; hit rate 8.8% among 350,000; Q96KQ7; G9a H3K9 monomethylation, AlphaScreen, 2 h; Potency, µM (highest dose often 102 µM), inactives show at the top dose activity, negative = inhibition, most hits filed as inhibitors; further: potency means the concentration at half of the fitted maximal effect; on the % scale 0 is the no-effect control and ±100 the full control effect; nearly all actives have a fitted effect of over 75% in size
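Using a bead-based AlphaScreen, monomethylated H3K9 product from 2 h room-temperature reactions (G9a 20 nM, peptide 500 nM, SAM 20 uM) was detected with 0.5 ug/mL rabbit anti-H3K9me1 antibody.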
Numbers without * were called inactive; [ ] = another dose, or the depositor's remark. Unless noted, the call rests on the fitted dose curve; in most records, active means well fitted inhibition curve with a large enough effect; inconclusive means small, poorly fitted or top-dose-only effect; inactive means no such curve, though single readings can be large or run the other way.

For O=C(NNC(=S)NCc1ccc(Cl)cc1)c1ccc(Br)o1 the results were Six1-Eya2 blk -10, BAZ2B inh -9%, HP1b chromo inh 13% and JMJD2A Tudor -32%.
`Cn1nnc2c[n+](CC(=O)c3ccc4ccccc4c3)cc(Br)c21` gave Six1-Eya2 blk 4, BAZ2B inh inconclusive, CtBP-E1A inh 4, HP1b chromo inh 20%, JMJD2A Tudor -28% and G9a inh 56µM*.
Cc1ccc(CNC(=O)c2ccc3c(c2)NC(=O)C(CS(=O)(=O)Cc2cccc(F)c2)N3)cc1 (stereo not drawn) was read as BAZ2B inh -1%[57.1 µM], HP1b chromo inh 40%, JMJD2A Tudor 89µM* and G9a inh 6.3µM*.
`COc1cc(OC)nc(NC(C)=O)n1` gave Six1-Eya2 blk -1, BAZ2B inh 8%, CtBP-E1A inh 8, HP1b chromo inh 28% and JMJD2A Tudor 3%.
Screening COc1cc(C(=O)N2CCN(C3CCCCC3)CC2)cc(OC)c1OC returned Six1-Eya2 blk 4, BAZ2B inh inconclusive, HP1b chromo inh inconclusive and JMJD2A Tudor 56µM*.
`CC(=O)c1cc2c(cc1NC(=O)c1c(C)nn(-c3ccc(C)cc3)c1-n1cccc1)OCO2` gave BAZ2B inh -20%, HP1b chromo inh 40%, JMJD2A Tudor 0% and G9a inh -10%[59 µM].
For CN(C)C(=S)Nc1nc2ccccc2s1 the results were Six1-Eya2 blk -6, BAZ2B inh -37%, HP1b chromo inh inconclusive, JMJD2A Tudor 3.5µM* and G9a inh -10%[0.501 µM].
`Cc1ccc(OCC(=O)N/N=C/C=C/c2ccco2)c(Br)c1` gave Six1-Eya2 blk -25, BAZ2B inh -29%, CtBP-E1A inh -9, HP1b chromo inh -10%, JMJD2A Tudor inconclusive and G9a inh 45µM*.
`COc1ccc(CNC(=O)C2=C(C)C(=O)OC23CCN(C(C)=O)CC3)cc1` gave BAZ2B inh -2%, HP1b chromo inh 28%, JMJD2A Tudor 6% and G9a inh 8%[59 µM].
Screening COc1cc(-c2nc(Cn3nnc(C(=O)Nc4cc(C)cc(C)c4)c3C)c(C)o2)cc(OC)c1OC returned BAZ2B inh inconclusive, HP1b chromo inh -10%, JMJD2A Tudor -13% and G9a inh -34%[59 µM].
COc1cc(CC(=O)OCC(=O)Nc2ccc(N3CCOCC3)cc2)cc(OC)c1OC was read as Six1-Eya2 blk 2, BAZ2B inh -5%, CtBP-E1A inh 5, HP1b chromo inh 34%, JMJD2A Tudor -6% and G9a inh inconclusive.
`CN1CCc2c(n(CC(O)CN(CCO)CCO)c3ccccc23)C1=O` (stereo not drawn) gave Six1-Eya2 blk 2, BAZ2B inh -15%, HP1b chromo inh 50%, JMJD2A Tudor -28% and G9a inh 35µM*.
Screening COc1ccc(C2Nc3ccccc3C(=O)N2Cc2ccccc2)cc1COc1ccc([N+](=O)[O-])cc1 (stereo not drawn) returned HP1b chromo inh 7%[57 µM] and JMJD2A Tudor -17%[57.1 µM].
Screening CSc1nc(N)n2nc(C)cc2n1 returned Six1-Eya2 blk -89* and CtBP-E1A inh -92*.
Screening O=C1/C(=C/c2ccccn2)SC(=S)N1NS(=O)(=O)c1ccccc1 returned Six1-Eya2 blk -5, BAZ2B inh -20%, HP1b chromo inh -4%, JMJD2A Tudor -32% and G9a inh inconclusive.
Screening COc1cccc(/C=N/NC(=O)CNC(=O)COc2ccccc2)c1O returned Six1-Eya2 blk -83*, BAZ2B inh -1%, CtBP-E1A inh inconclusive, HP1b chromo inh 18%, JMJD2A Tudor -16% and G9a inh 46%.
For C#CCOCCOCCOCCNc1nc(N2CCN(C(=O)[C@H](CCCN=C(N)N)n3cc(C(N)[C@@H](C)CC)nn3)CC2)nc(N2CCN(C(=O)[C@H](CCCCN)n3cc([C@@H](N)CC(N)=O)nn3)CC2)n1 (stereo partly drawn) the results were Six1-Eya2 blk -13, CtBP-E1A inh -2, HP1b chromo inh 33% and JMJD2A Tudor 89µM*.
COc1cc(NC(=O)c2cc(Cl)ccc2Cl)ccc1NC(=O)c1cc2ccccc2o1 was read as BAZ2B inh 0%, HP1b chromo inh 57%, JMJD2A Tudor -20% and G9a inh 6%[59 µM].
Screening CCC(=O)NCCn1c(C)cc2ccccc21 returned Six1-Eya2 blk -10, BAZ2B inh -5%, CtBP-E1A inh 3, HP1b chromo inh 1%, JMJD2A Tudor -23% and G9a inh 45µM*.
For COc1cc(OC)c(N(C)C(=O)c2c(C)oc3ncnc(N4CCCCC4)c23)cc1Cl the results were BAZ2B inh 7%[57.1 µM], HP1b chromo inh 13%, JMJD2A Tudor -12% and G9a inh -24%[59 µM].
For N#Cc1c(=O)c2nc(NCCCO)ncc2n2c(=O)c3ccccc3[nH]c12 the results were Six1-Eya2 blk inconclusive, BAZ2B inh 13µM*, CtBP-E1A inh inconclusive, HP1b chromo inh 28%, JMJD2A Tudor 56µM* and G9a inh 45µM*.
Screening COc1ccc(-c2nnc3c4ccccc4c(C)nn23)cc1S(=O)(=O)N1CCN(CCO)CC1 returned Six1-Eya2 blk -71*, BAZ2B inh -6%, CtBP-E1A inh -82*, HP1b chromo inh -5%, JMJD2A Tudor -27% and G9a inh 5%[59 µM].
`O=C(CCN1C(=O)S/C(=C/c2ccc(F)cc2)C1=O)Nc1ccc(O)c(C(=O)O)c1` gave Six1-Eya2 blk -1, BAZ2B inh -20%, HP1b chromo inh 12%[57 µM], JMJD2A Tudor -25% and G9a inh 45µM*.
`Cc1cnc(C)c(Nc2nc(C(N)c3ccccc3)cs2)n1` (stereo not drawn) gave Six1-Eya2 blk inconclusive and CtBP-E1A inh -66*.
For CCCCCCCC/C=C\CCCCCCCC(=O)OCC(CO)OC(=O)CCCCCCC/C=C\CCCCCCCC (stereo not drawn) the results were G9a inh -3%[59 µM].
For COCCn1c(C)cc(O)c(C(c2ccccc2)N2CCN(c3ccccc3F)CC2)c1=O (stereo not drawn) the results were BAZ2B inh inconclusive, HP1b chromo inh 32%[57 µM], JMJD2A Tudor -3% and G9a inh inconclusive.
Screening COc1ccc(Nc2nc(C(=O)N(CCO)Cc3ccccc3)cs2)cc1 returned Six1-Eya2 blk 3, BAZ2B inh 50µM*, HP1b chromo inh 17%, JMJD2A Tudor -31% and G9a inh 45µM*.

Source: PubChem BioAssay (National Center for Advancing Translational Sciences (NCATS))
